Measured values: PubChem BioAssay AID2326 (National Center for Advancing Translational Sciences (NCATS), 2010)
About 1,100 (0.41%) of roughly 270,000 compounds were called active. Where a call stands in place of a potency, no number is given. Inconclusive results (about 3%) are left out. Calls come from the whole dose curve. Only a selection was taken, and actives are over-represented in it overall.

assay: qHTS Assay for Inhibitors of Influenza NS1 Protein Function; conditions: series mostly up to 46.1 µM; note: actives are rising curves; nearly all actives have a fitted effect of over 50% in size
From the text: NIH Chemical Genomics Center [NCGC]
NIH Molecular Libraries Probe Centers Network [MLPCN]
Assay Submitter (PI): Daniel Engel
Influenza is a world-wide public health problem and emerging forms of the virus have the potential to cause a pandemic of equal or greater magnitude to the outbreaks recorded in 1918, 1957 or 1968. Vaccine development is proceeding and there also exist two classes of anti-influenza compounds. However these therapeutic modalities are neither fully effective nor widely enough available to fulfill global needs. In addition their potential usefulness against newly emergent strains is not known. Efforts are needed to develop novel agents against influenza virus, including broad-spectrum agents. Identification of small molecules that inhibit NS1 function either directly or by interfering with specific cellular pathways may be a key to increasing our defense against the virus.
We have miniaturized and optimized a cell based assay in which NS1 from influenza A is expressed in the budding yeast S. cerevisiae. NS1 is a multi-functional protein that counters the host innate immune response and facilitates viral versus cellular gene expression. Expression of NS1 causes a pronounced slow growth phenotype in yeast due to its intrinsic molecular activities. Small molecules that suppress the slow growth phenotype can be identified by a straightforward growth recovery assay using optical density (OD) as the measurement. The same yeast strain not expressing NS1 was used as positive control in the yeast growth recovery assay.
The yeast S. cerevisiae control and NS1 expressing cells were kindly supplied by laboratory of Dr. Daniel Engel, University of Virginia. Yeast starter cultures were stored in single use aliquots at -80C.
1. Yeast culture medium per liter: 1.2 g Yeast Nitrogen Base (w/out amino acids and Ammonium Sulphate), 5.0g Ammonium Sulphate, 0.77g -URA DO (drop-out) Supplement, adjust pH to 6.0. Adjust to 2% glucose prior to inoculating with yeast.
2. Yeast assay medium: 1.2 g Yeast Nitrogen Base (w/out amino acids and Ammonium Sulphate), 5.0g Ammonium Sulphate, 0.77g -URA DO (drop-out) Supplement, adjust pH to 6.0. Adjust to 2% D-galactose prior to inoculating with yeast.
1. Inoculate 100 mls of yeast culture medium with 1 ml of frozen yeast aliquote. Incubate overnight at 30C, 250RPM.
2. Harvest overnight culture at 4000 RPM and wash pellet with 15 mls H2O 3x.
3. Re-suspend washed pellet in 10 mls of yeast assay medium.
4. Prepare a 1:100 dilution of re-suspended culture in yeast assay medium.
5. Dispense 3.5 ul per well of reagents in step 4 in columns 2-48 in a black clear bottom 1536 well plate.
6. Dispense 3.5 ul per well of yeast assay medium in column 1 only.
7. Transfer 23 nl of compound per well.
8. Dispense 3.5 ul per well of yeast assay medium in columns 1-48.
9. Read plate using Viewlux protocol for optical density 600 (OD600) using excitation filter 600nm.
Potency is the fitted concentration of half-maximal effect.

Structure (SMILES) | Potency
N#Cc1c(-c2cccs2)nc(SCC(=O)c2ccc(Br)cc2)[nH]c1=O | 3.16 µM (active)
O=C(Nc1ccc(C2CC2(Cl)Cl)cc1)c1cccc([N+](=O)[O-])c1 (configuration not stated) | inactive
Cc1cccc(NC(=O)c2ccc3c(=O)n(CC4CCCO4)c(=S)[nH]c3c2)c1 (configuration not stated) | inactive
CCOC(=O)c1ccccc1N1C(=O)C2Sc3[nH]c(=O)sc3C(/C=C/c3ccccc3)C2C1=O (configuration not stated) | inactive
Cn1c(CSCC(=O)Nc2ccccc2)nnc1SCc1ccccc1 | inactive
CCCc1[nH]nc2c1C(c1c(C)nn(-c3ccccc3)c1Cl)C(C#N)=C(N)O2 (configuration not stated) | inactive
O=C(NCCCc1ccccc1)C(=O)c1c[nH]c2ccccc12 | inactive
NS(=O)(=O)c1cccc(NC(=O)CSc2nc3ccccc3n2-c2ccccc2)c1 | inactive
CSc1nccc(NC(=O)c2ccc(C(C)(C)C)cc2)n1 | inactive
CC(C(=O)NC1CCCCC1)N1C(=O)c2cccc3cccc1c23 (configuration not stated) | inactive
Cc1cccc(NC(=S)NCCc2ccc(Cl)cc2)c1C | inactive
O=C(O)CC(Cn1cnnn1)c1ccccc1 (configuration not stated) | 8.91 µM (active)
FC(F)(F)C1CCCN(c2nsc3ccccc23)C1 (configuration not stated) | inactive
COc1ccc(-n2nc(C(=O)NCC(=O)N3CCCCCC3)c3ccccc3c2=O)cc1Cl | inactive
Cc1cccc(Nc2nc(-c3ccccc3)cs2)n1 | inactive
CC(=O)Oc1ccc(-c2cccc(C(=O)N3CCCCC3)c2)cc1 | inactive
O=C(Cc1cccs1)NCc1cccc(C(F)(F)F)c1 | inactive
COc1ccccc1Cn1c(CO)nc2ccccc21 | inactive
Clc1c(OCCCn2ccnc2)ccc2ccccc12 | inactive
Cc1cc(C(=O)N/N=C/c2ccccc2[N+](=O)[O-])c(C)o1 | inactive
CCCc1[nH]nc2c1C(C1CC=CCC1)C(C#N)=C(N)O2 (configuration not stated) | inactive

Structure (SMILES) | Potency
CCN(CC(=O)Nc1ccc(C)c(S(=O)(=O)N(C)C)c1)Cc1ccccc1 | inactive
C/C=C/C(=O)Nc1nnc(C(C)C)s1 | inactive
c1ccc(Nc2nc(N3CCOCC3)c3ccccc3n2)cc1 | inactive
COc1cccc(OCc2cc(C(=O)N3CCN(C(=O)c4ccco4)CC3)no2)c1 | inactive
COc1ccc(C2CC(c3cccs3)=NN2C(=O)CCC(=O)O)cc1OC (configuration not stated) | inactive
CC(C)c1ccc(OCC(=O)N2CCN(C)CC2)c(Br)c1 | inactive
COc1ccc(C(=O)CC(=O)C(=O)Nc2cc([N+](=O)[O-])ccc2OC)cc1 | inactive
Cn1c(CC(=O)Nc2ccccc2)nnc1SCC(=O)c1ccccc1 | 11.2 µM (active)
O=C(COc1ccc(Cl)cc1Cl)N/N=C/c1ccccn1 | inactive
COc1cc(CNCc2ccc(OC)c3ccccc23)cc(OC)c1OC | inactive
C=CCn1c(C23CC4CC(CC(C4)C2)C3)n[nH]c1=S | inactive
O=C(Cc1ccc(Cl)cc1)NC(=S)Nc1ccccc1O | inactive
O=[N+]([O-])c1ccc2c(c1)Nc1nc3ccccc3nc1N2 | inactive
O=C(Nc1ccc(S(=O)(=O)N2CCCCCC2)cc1)c1c(F)cccc1F | inactive
COc1ccc(Nc2ncnc3ccc(Br)cc23)c(OC)c1 | inactive
CCCc1[nH]nc2c1C(c1ccc(Br)s1)C(C#N)=C(N)O2 (configuration not stated) | 2.51 µM (active)
S=C(Nc1cccc(Cl)c1)Nc1ccc2c(c1)OCCO2 | inactive
O=S(=O)(NCc1ccc(Cl)cc1Cl)c1cccs1 | inactive
CCOC(=O)C(Cc1ccc(N)cc1)N1C(=O)c2ccccc2C1=O (configuration not stated) | inactive
CC(C)n1c(COc2ccccc2)nc2ccccc21 | inactive
O=[N+]([O-])c1ccc(NC(=S)N2CCN(c3ccccn3)CC2)cc1 | inactive

Structure (SMILES) | Potency
Cc1ccc(Cn2c(C)nc3c(c2=O)c2nc4ccccc4nc2n3Cc2ccco2)cc1 | 4.47 µM (active)
Cc1cccc(N2C(=O)N3[C@H](c4ccc(F)cc4)[C@@H]4C(=O)N(C5CCCCC5)C(=O)[C@@H]4[C@]3(Cc3ccccc3)C2=O)c1 | inactive
CC(=O)Nc1ccc(S(=O)(=O)Nc2cc(C)cn(Cc3ccc(C)cc3)c2=O)cc1 | inactive
Cc1c(C)n(Cc2ccc(Cl)cc2)c2ccc(C(=O)NCCCN3CCOCC3)cc12 | inactive
O=S(=O)(c1ccc(OCC(O)CN2CCN(c3ccccc3Cl)CC2)cc1)N1CCOCC1 (configuration not stated) | 1.26 µM (active)
CCC(C)c1ccc(NC(=S)N2CCCC2)cc1 (configuration not stated) | inactive
Cc1cc(=O)[nH]c(SCc2cccc(F)c2)n1 | inactive
Cc1ccc(C(=O)Nc2nnc(C3=COCCO3)o2)cc1C | inactive
O=C(Nc1ncc([N+](=O)[O-])s1)C1COc2ccccc2O1 (configuration not stated) | inactive
Cc1cnc(NC(=O)c2ccc(Cl)nc2)s1 | inactive
CSc1ccccc1OCc1cc(C(=O)N2C[C@H]3CC[C@H]2C3)no1 | inactive
CC(=O)N1CCc2c(sc(NC(=O)CCS(=O)(=O)c3ccccc3)c2C#N)C1 | inactive
CCc1ccccc1S(=O)(=O)Cc1ccc(C(=O)NCCc2ccccc2)o1 | inactive
COC(=O)c1c(NC(=O)CCCC(=O)O)sc2c1CCCCC2 | inactive
CN1CCN(C(=O)COc2ccc(C(C)(C)C)cc2Br)CC1 | 3.98 µM (active)
O=C(N/N=C/c1ccccc1O)C1CCCC1 | inactive
CNC(=O)c1sc(Nc2ccc(OCc3ccccc3)cc2)nc1C | inactive
CN(CCO)c1ccc(/C=N/Nc2nncc3ccccc23)cc1 | inactive
COc1ccc(-c2nc(CS(=O)CC(=O)NCc3ccccn3)c(C)o2)cc1 (configuration not stated) | 14.1 µM (active)
O=C(/C=C/c1ccco1)NC(=S)Nc1ccccc1Br | inactive
